# Screening data from PubChem BioAssay.
# WT yeast gro inh: growth inhibition of WT strain, primary screen, mitochondrial fusion inhibitor project, WT and mutant strains, chemical genetic; mitochondrial fusion phenotypic screen; inhibition, % at 10 µM; actives 2.1% (n = 190,000); in the data active = inhibition above about 58%; tested in S. cerevisiae
# Lmaj promast: Leishmania major promastigote growth inhibition, primary screen; Leishmania major promastigotes, resazurin fluorescence viability; inhibition, % at 10 µM; actives 9% (n = 200,000); in the data active = inhibition above about 50%;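 note: promastigotes grown with compound for 44 hours at 28 °C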
# CHOP inhibitor: inhibitors of CHOP promoter induction, primary screen, cell-based, unfolded protein response, luciferase reporter | CHO-K1 CHOP-promoter luciferase, tunicamycin-induced, 15-18 h | actives 3.8% (n = 220,000) | inhibition, % at 10 µM;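 active = compounds that reduced the stress-induced luciferase reporter signal by more than about 70% of percent inhibition, limit read from the data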;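 note: 0% = tunicamycin plus vehicle and 100% = wells without tunicamycin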
# Arbovirus inh: antivirals against arbovirus infection, primary screen, cell-based, full library, 10K replicate subset; arbovirus infection cell-based antiviral screen; inhibition, % at 10 µM; actives 0.37% (n = 200,000); AID 1251, 2008; in the data active = inhibition above about 30%
# An asterisk follows results filed as active; . = not tested or not shown. Hits are enriched below; roughly 12% of the tested compounds scored in any of these assays.
SMILES,WT yeast gro inh,Lmaj promast,CHOP inhibitor,Arbovirus inh
S=C(Nc1ccc(Nc2ccccc2)cc1)NC1CCCCCC1,81*,24,80*,-12
O=C(Nc1nnc(C2CC2)s1)c1cc(-c2ccccc2)nn1-c1ccccc1,70*,14,19,-1
Cc1cccc(NC(=O)CCC(=O)N/N=C/c2ccco2)c1,-5,-7,-9,-5
COc1ccc(CC2S/C(=N/N=C/c3ccc(O)cc3)NC2=O)cc1 (stereo not drawn),-7,10,2,-5
O=Cc1ccccc1-n1cncn1,2,-2,21,-2
CCCCN(C(=O)NC(=O)Nc1cccc(C)c1C)S(C)(=O)=O,19,-1,81*,1
CCOc1ccc(-c2cn(-c3ccc(OC)cc3)c(SC)n2)cc1,54,51*,55,20
O=C(C1CCCO1)N1CCN(C(=S)Nc2ccccc2Cl)CC1 (stereo not drawn),-21,4,25,0
COc1ccc(CNCc2ccco2)cc1OCc1ccccc1,-5,100*,18,4
O=C(CCC(=O)NNc1nc2ccccc2c2nc(-c3ccccc3)nn12)NCCCN1CCOCC1,-7,-2,28,1
CSc1ccc(C(=S)N2CCN(CCO)CC2)cc1,-21,75*,6,0
N#Cc1ccccc1Sc1ccccc1C(=O)Nc1ccc(Br)cc1,77*,-4,12,-3
O=C(Nc1ccc2c(c1)CCC2)c1cc(S(=O)(=O)Nc2ccc(F)cc2)c(Cl)cc1Cl,48,60*,78*,-34
CCOC(=O)c1c(C2CC2)csc1NC(=O)COC(=O)c1cc(OC)c(OC)cc1[N+](=O)[O-],2,91*,2,-9
Cc1ccc(-c2nc(NC(=O)c3cc(C(C)(C)C)nn3C)sc2C)cc1Cl,.,.,9,.
O=C(Nc1ccc(Cl)cc1)Nc1nnc(CSCc2ccc(Cl)cc2)s1,16,13,62,25
CC(=O)/C(=N\Nc1ccccc1)Sc1nncn1C,10,33,-10,-16
NC(=O)c1cc([N+](=O)[O-])ccc1NCc1cccnc1,-10,36,63,37*
C(=N\Nc1nc2ccccc2[nH]1)/c1cccc2cccnc12,.,.,88*,.
C=CCn1c(C2CCCCC2)n[nH]c1=S,4,-4,0,8
CO/C([O-])=N/c1c[n+](-c2ccc(Cl)cc2)no1,-9,0,11,-4
CC(C)OP(=O)(OC(C)C)C(Nc1ccccc1)c1ccc2c(c1)OCO2 (stereo not drawn),11,1,-6,3
O=C(Nc1ccc(O)c(C(=O)O)c1)Oc1ccccc1,.,.,6,.
CNS(=O)(=O)c1ccc(Cl)nc1,-12,0,-3,3
CCOC(=O)C1(CCOc2ccccc2)CCN(CCCn2cccn2)CC1,-2,79*,0,-14
SMILES,WT yeast gro inh,Lmaj promast,CHOP inhibitor,Arbovirus inh
CN(C)/N=C/c1ccc(P(c2ccc(/C=N/N(C)C)o2)c2ccc(/C=N/N(C)C)o2)o1,16,1,30,31*
O=C1C=C(Nc2ccccc2)C(=O)c2ccccc21,64*,100*,27,-24
Cc1ccc(N(CC(O)CN2CCCCC2)S(=O)(=O)c2ccccc2[N+](=O)[O-])cc1 (stereo not drawn),-2,99*,2,9
O=C(NC1(C(F)(F)F)N=C2SCCN2C1=O)c1cccnc1 (stereo not drawn),-7,-10,7,6
O=C(c1ccccc1F)N1CCN(C2CCC(c3ccccc3)CC2)CC1 (stereo not drawn),-57,97*,34,-4
Cc1cccc(C)c1NC(=O)COc1ccc2c(C)c(Cc3ccccc3)c(=O)oc2c1C,6,-6,96*,-15
CCC(C)Nc1nnnc2c1sc1nc3c(cc12)COC(C)(C)C3 (stereo not drawn),28,50*,-35,2
CCOc1cccc(CNn2cnnc2)c1OCc1ccccc1Cl,-10,4,2,-1
CCOc1ccc(OCCCCN(C)C)cc1,9,38,8,-8
CCOC(=O)C(C(=O)OCC)c1cc(Br)c2noc3c2c1C(=O)c1ccccc1-3,21,100*,110*,-28
COc1cccc(CN2CCNC(=O)C2CC(=O)NCc2cc(C(C)C)no2)c1 (stereo not drawn),-15,4,4,-4
CCn1c(CCNC(=O)c2ccccc2Cl)n[nH]c1=S,-6,-5,5,-2
O=[N+]([O-])c1cc(S(=O)(=O)NCCN2CCOCC2)ccc1Sc1nnnn1-c1ccccc1,7,86*,-13,-41
Cc1[nH]c2ccccc2c1C(=O)C(=O)NCc1ccco1,9,1,1,-5
N#Cc1c(N)nc2c3c(sc(=N)c2c1N)NC(=O)CC3c1c(F)cccc1Cl (stereo not drawn),20,100*,13,5
O=C1N/C(=N/N=C/c2ccc(O)cc2)SC1Cc1ccccc1 (stereo not drawn),.,.,18,.
Clc1ccc(OCc2nn3c(C4CCCCC4)nnc3s2)c(Cl)c1,26,-1,87*,-6
COC(=O)CNC(=O)c1cccc(-c2ccc(OC)cc2)c1,7,-3,1,-7
CCc1nn2cc(C(=O)c3ccccc3O)cnc2c1-c1ccc(F)cc1,39,-7,58,41*
O=C(N/C(=C\c1cccc([N+](=O)[O-])c1)C(=O)N1CCOCC1)c1ccc([N+](=O)[O-])cc1,1,1,-2,7
CN1CCCN(C(=O)c2ccc(Cl)c(S(=O)(=O)N(C)c3ccccc3)c2)CC1,5,72*,-2,-2
CC(C)(C)NC(=O)NC(=O)CN1CCN(c2ncc(C(F)(F)F)cc2Cl)CC1,13,9,78*,7
Cc1cc(C)c(NC(=O)C2CCCN2CCOC(=O)c2ccccc2)c(C)c1 (stereo not drawn),18,3,16,-3
CC(C)c1cc(C(=O)N2CCCC(CCC(=O)N3CCN(c4ccccn4)CC3)C2)no1 (stereo not drawn),.,.,10,.
COc1cc(NC2c3ncccc3C(=O)N2Cc2ccco2)cc(OC)c1OC (stereo not drawn),-1,-4,-14,-2
COc1cc(C(=O)Oc2cc(C)cc(C)c2)cc(OC)c1OC,-12,-7,54,1
COc1ccc(C(=O)Nc2ccccc2C(=O)NC(Cc2ccc(O)cc2)C(=O)NNC(=O)c2ccncc2)cc1 (stereo not drawn),-8,-4,-5,3
O=C(c1cccc(OC2CCN(C3CCCC3)CC2)c1)N1CCCCCCC1,0,89*,-5,-14
CCCS(=O)(=O)N1CCN(CC2CC=CCC2)CC1 (stereo not drawn),31,76*,9,5
CCOC(=O)C1CCN(S(=O)(=O)c2cc(Cl)c(C)cc2OC)CC1,20,91*,23,-6
